# Measured values: PubChem BioAssay (Tox21)
# Several values for one entry are separate records, joined by “and”; a condition that tells them apart may be missing. Equal values may be shown once. A number with no mark means an inactive call. Inconclusive results are not listed. Where a call stands in place of a potency, no number is given. Activity calls are given as the source filed them. Unless noted, calls come from the whole dose curve; as a rule, active = well fitted curve in the direction sought with a large enough effect in the repeat runs; inconclusive = weak or mixed curves; inactive = no such curve, though single readings can be large; an effect the other way counts as inactive or inconclusive.
# Columns and labels:
# [1] = target: Estrogen receptor beta (Homo sapiens) (UniProt Q92731); experiment: qHTS assay to identify small molecule antagonists of the estrogen receptor beta (ER-beta) signaling pathway (AID 1259378; active = well fitted inhibition curve with a large enough effect in the signal ratio in the repeat runs, not every such curve was filed as active; the % refers to the signal ratio; note: potency is the fitted concentration of half-maximal effect); settings: ER-beta-UAS-bla HEK293T, beta-lactamase FRET ratio, 16 h; series mostly up to 92.4 µM
# Chain of Estrogen receptor beta (Homo sapiens) (Q92731 whole entry, looked up): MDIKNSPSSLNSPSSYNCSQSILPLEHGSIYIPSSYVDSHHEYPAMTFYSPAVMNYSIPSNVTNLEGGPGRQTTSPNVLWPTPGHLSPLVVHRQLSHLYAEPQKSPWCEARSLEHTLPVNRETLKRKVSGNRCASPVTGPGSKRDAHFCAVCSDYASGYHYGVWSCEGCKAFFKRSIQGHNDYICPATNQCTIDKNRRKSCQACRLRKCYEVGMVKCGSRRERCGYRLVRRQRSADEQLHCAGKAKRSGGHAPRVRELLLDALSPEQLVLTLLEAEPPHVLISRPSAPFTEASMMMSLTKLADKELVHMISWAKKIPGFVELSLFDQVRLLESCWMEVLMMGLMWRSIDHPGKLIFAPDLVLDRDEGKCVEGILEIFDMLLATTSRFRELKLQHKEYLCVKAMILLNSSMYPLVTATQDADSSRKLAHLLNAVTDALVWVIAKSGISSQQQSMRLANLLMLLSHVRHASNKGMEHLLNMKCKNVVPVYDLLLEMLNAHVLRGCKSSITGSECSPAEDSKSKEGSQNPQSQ
# Procedure, shortened: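 ER-beta-UAS-bla HEK293T (GripTite) cells in 2% charcoal-stripped FBS medium were preincubated 6 hr at 37C, dosed with compound, then stimulated with 1 nM E2 (final) for 16 hr; beta-lactamase reporter read by B/G FRET fluorescence after 2 hr substrate loading.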
# [2] = qHTS assay to identify small molecule antagonists of the estrogen receptor beta (ER-beta) signaling pathway - cell viability counter screen (AID 1259382); settings: ER-beta-UAS-bla HEK293T viability, CellTiter-Glo luminescence, 16 h; series mostly up to 92.4 µM; note: nearly all actives have a fitted effect of over 55% in size; note: potency is the fitted concentration of half-maximal effect
# Procedure, shortened: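 ER-beta-UAS-bla HEK293T cells in 2% charcoal-stripped FBS medium, treated with compound plus 1 nM 17-beta-estradiol for 16 h at 37C. Viability read by CellTiter-Glo luminescence after 30 min at room temperature in the same wells.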
# [3] = target: Estrogen receptor (Homo sapiens) (UniProt P03372); experiment: qHTS assay to identify small molecule agonists of the estrogen receptor alpha (ER-alpha) signaling pathway in the presence of an antagonist (AID 1259383; calls by dose curve; note: top concentration of the series differs between compounds; nearly all actives have a fitted effect of over 15% in size); settings: VM7Luc4E2 cells, ERE-luciferase, +ICI-182,780, 22 h; series mostly up to 92.4 µM
# Chain of Estrogen receptor (Homo sapiens) (P03372 whole entry, looked up): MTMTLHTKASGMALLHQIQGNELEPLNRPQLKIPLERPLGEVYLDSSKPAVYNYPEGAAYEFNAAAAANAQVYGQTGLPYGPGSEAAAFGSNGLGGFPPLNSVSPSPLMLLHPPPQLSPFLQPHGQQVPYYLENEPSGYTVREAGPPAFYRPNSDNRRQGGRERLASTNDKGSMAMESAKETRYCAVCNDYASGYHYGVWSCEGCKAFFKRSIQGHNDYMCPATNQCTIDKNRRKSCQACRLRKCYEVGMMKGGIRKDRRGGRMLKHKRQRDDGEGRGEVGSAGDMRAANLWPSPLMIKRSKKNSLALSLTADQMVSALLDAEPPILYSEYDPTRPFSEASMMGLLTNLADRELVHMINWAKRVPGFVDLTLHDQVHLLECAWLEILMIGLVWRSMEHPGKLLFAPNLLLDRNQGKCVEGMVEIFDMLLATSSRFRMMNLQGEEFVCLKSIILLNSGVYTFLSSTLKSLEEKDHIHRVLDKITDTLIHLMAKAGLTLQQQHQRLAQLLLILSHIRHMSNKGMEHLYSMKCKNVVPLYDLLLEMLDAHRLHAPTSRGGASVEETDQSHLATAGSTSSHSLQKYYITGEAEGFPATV
# Procedure, shortened: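 VM7Luc4E2 cells express endogenous full-length ER-alpha with an ERE-luciferase reporter and were hormone-deprived for 5 days. Compounds at 15 concentrations were added with 10.0nM ICI-182,780 for 22hr at 37C. Luminescence was read with ONE-Glo.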
# [4] = qHTS assay to identify small molecule agonists of the estrogen receptor alpha (ER-alpha) signaling pathway in the presence of an antagonist - cell viability counter screen (AID 1259386); settings: VM7Luc4E2 viability, CellTiter-Fluor fluorescence, 22 h; series mostly up to 92.4 µM;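 note: cells exposed to compounds for 22 h at 37 °C before the viability read; nearly all actives have a fitted effect of over 30% in size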; note: potency is the fitted concentration of half-maximal effect
# Procedure, shortened: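 Cell viability in VM7Luc4E2 cells (endogenous full-length ER-alpha) measured by CellTiter-Fluor fluorescence in the same wells as the luciferase screen. Cells pre-cultured 5 days in charcoal-stripped serum, then treated 22 h with compounds at 15 concentrations plus 10.0nM ICI-182,780.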
# [5] = qHTS assay to identify small molecule agonists of the androgen receptor (AR) signaling pathway in the presence of an antagonist - cell viability counter screen (AID 1259379); settings: MDA-kb2 viability, CellTiter-Fluor, 16 h; series mostly up to 92.4 µM; note: nearly all actives have a fitted effect of over 25% in size; note: potency is the fitted concentration of half-maximal effect;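 for activity change, negative = cytotoxicity: MDA-kb2 human breast cancer cells carrying an MMTV luciferase reporter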
# Procedure, shortened: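 MDA-kb2 cells (MMTV-luciferase, AR/GR), 3,000/well, 5 h attachment, then 3.0 µM nilutamide (final) and compounds at 15 concentrations. Viability by CellTiter-Fluor fluorescence after 16 h at 37 °C, 0% CO2, in the reporter wells.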
# [6] = qHTS assay to identify small molecule agonists of the estrogen receptor beta (ER-beta) signaling pathway - cell viability counter screen (AID 1259380); settings: ER-beta-bla HEK293T viability, CellTiter-Glo luminescence, 16 h; series mostly up to 92.4 µM; note: nearly all actives have a fitted effect of over 30% in size; note: potency is the fitted concentration of half-maximal effect
# Procedure, shortened: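 ER-beta-UAS-bla HEK293T cells in medium with 2% charcoal-stripped FBS, pre-incubated 6 hr, then treated 16 hr at 37C. Cytotoxicity read in the same wells by CellTiter-Glo luminescence after 30 min at room temperature.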
# [7] = target: Androgen receptor (Homo sapiens) (UniProt P10275); experiment: qHTS assay to identify small molecule agonists of the androgen receptor (AR) signaling pathway in the presence of an antagonist (AID 1259381; calls by dose curve; note: nearly all actives have a fitted effect of over 15% in size); settings: MDA-kb2 MMTV-luciferase, AR agonist + nilutamide, 16 h; series mostly up to 92.4 µM
# Chain of Androgen receptor (Homo sapiens) (P10275 whole entry, looked up): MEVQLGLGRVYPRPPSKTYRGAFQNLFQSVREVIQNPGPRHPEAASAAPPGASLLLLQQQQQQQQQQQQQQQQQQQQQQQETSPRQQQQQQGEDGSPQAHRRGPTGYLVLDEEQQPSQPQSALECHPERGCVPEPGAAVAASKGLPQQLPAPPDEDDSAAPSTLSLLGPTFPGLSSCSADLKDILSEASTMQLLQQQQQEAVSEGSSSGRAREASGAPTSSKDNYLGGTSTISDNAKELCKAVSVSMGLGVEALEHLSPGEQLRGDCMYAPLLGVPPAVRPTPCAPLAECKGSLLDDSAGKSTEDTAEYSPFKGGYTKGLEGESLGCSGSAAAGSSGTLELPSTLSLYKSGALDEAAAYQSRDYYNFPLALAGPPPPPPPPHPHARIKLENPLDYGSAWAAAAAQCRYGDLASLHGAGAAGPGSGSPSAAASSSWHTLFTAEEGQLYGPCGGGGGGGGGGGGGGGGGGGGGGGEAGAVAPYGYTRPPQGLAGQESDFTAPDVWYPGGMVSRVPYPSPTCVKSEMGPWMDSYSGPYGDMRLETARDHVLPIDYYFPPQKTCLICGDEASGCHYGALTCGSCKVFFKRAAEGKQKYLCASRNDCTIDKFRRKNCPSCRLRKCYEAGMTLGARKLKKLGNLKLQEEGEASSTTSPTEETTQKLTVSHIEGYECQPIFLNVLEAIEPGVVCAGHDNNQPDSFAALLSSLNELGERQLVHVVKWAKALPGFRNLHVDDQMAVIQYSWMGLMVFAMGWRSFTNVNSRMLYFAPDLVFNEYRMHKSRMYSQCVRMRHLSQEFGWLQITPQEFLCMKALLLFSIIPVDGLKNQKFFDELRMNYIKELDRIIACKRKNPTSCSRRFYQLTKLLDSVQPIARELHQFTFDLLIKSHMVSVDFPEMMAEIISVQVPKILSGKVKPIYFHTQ
# Procedure, shortened: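 MDA-kb2 cells carrying MMTV-luciferase (AR/GR responsive), 3,000 cells/well, co-treated with 3.0 uM nilutamide final. Compounds at 15 concentrations, 16 hr at 37C without CO2. Luciferase luminescence read after 30 min with ONE-Glo.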
# [8] = qHTS assay to identify small molecule agonists or antagonists of the thyroid stimulating hormone receptor (TSHR) signaling pathway - wild type cell line counter screen (AID 1259384; calls by dose curve); settings: HEK293 wild type, cAMP HTRF counter-screen; series mostly up to 92.4 µM
# Procedure, shortened: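 Wild-type HEK293 cells were plated 18 h at 37 C/5% CO2, pin-dosed with compound plus Ro20-1724 medium, held 30 min at room temperature, then given cAMP-d2 and anti-cAMP-cryptate; fluorescence was read after 1 h. Fifteen concentrations, triplicate.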
# [9] = target: Thyrotropin receptor (Homo sapiens) (UniProt P16473); experiment: qHTS assay to identify small molecule antagonists of the thyroid stimulating hormone receptor (TSHR) signaling pathway (AID 1259385; calls by dose curve; note: nearly all actives have a fitted effect of over 20% in size; note: potency is the fitted concentration of half-maximal effect); settings: TSHR-HEK293 cAMP HTRF, TSH-stimulated antagonist mode; series mostly up to 92.4 µM
# Chain of Thyrotropin receptor (Homo sapiens) (P16473 whole entry, looked up): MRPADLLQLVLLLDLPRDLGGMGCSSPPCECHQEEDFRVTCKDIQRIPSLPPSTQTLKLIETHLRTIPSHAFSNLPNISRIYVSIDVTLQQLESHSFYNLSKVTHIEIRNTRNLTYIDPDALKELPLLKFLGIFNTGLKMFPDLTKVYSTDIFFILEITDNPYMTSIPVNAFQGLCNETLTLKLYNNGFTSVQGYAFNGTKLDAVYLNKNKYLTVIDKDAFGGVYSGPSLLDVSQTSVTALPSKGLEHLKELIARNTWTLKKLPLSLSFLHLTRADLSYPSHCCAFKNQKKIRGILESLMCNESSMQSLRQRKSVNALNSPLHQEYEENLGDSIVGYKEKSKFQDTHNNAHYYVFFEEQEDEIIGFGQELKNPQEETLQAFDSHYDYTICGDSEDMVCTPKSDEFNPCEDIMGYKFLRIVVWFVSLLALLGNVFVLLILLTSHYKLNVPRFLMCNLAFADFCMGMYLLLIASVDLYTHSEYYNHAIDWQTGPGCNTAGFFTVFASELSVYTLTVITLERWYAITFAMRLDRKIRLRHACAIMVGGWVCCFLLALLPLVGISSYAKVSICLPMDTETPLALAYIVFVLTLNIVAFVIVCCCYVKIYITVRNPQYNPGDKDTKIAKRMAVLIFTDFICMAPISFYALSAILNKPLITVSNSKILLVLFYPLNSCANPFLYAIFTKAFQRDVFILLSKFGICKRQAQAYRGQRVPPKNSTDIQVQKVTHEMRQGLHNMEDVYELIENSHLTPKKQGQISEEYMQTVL
# Procedure, shortened: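 TSHR-HEK293 cells were plated and held 18 h at 37C/5% CO2, then given compound plus Ro20-1724 and stimulated with TSH at 1.5 ng/mL final. After 30 min at room temperature, cAMP was detected with cAMP-d2/anti-cAMP-cryptate (1 h) by fluorescence.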
structure (smiles),measurement,setting,value
Nc1ccc(N=Nc2ccccc2)cc1,Potency,[1],21.7 µM (active)
same,Potency,[2],inactive
same,Potency,[3],inactive
same,Potency,[4],30.6 µM (active)
O.O.O.O.O.O.O.O=S(=O)([O-])[O-].[Co+2],Potency,[5],inactive
same,Potency,[6],inactive
same,Potency,[2],inactive
O=c1[nH]c2cc(Cl)ccc2n1C1CCNCC1,Potency,[5],inactive
same,Potency,[6],inactive
same,Potency,[7],inactive
same,Potency,[2],inactive
same,Potency,[3],inactive
same,Potency,[8],inactive
same,Potency,[9],inactive
same,Potency,[4],inactive
O=C1C[C@@H]2OCC=C3CN4CC[C@]56c7ccccc7N1[C@H]5[C@H]2[C@H]3C[C@H]46,Potency,[5],inactive
same,Potency,[6],inactive
same,Potency,[2],inactive
same,Potency,[8],inactive
same,Potency,[9],inactive
CCCN,Potency,[5],inactive
same,Potency,[6],inactive
same,Potency,[2],inactive
same,Potency,[8],inactive
same,Potency,[9],inactive
same,Potency,[4],inactive
CCCCn1cc[n+](C)c1.[Cl][Fe-]([Cl])([Cl])[Cl],Potency,[5],inactive
same,Potency,[6],inactive
same,Potency,[2],inactive
same,Potency,[4],inactive
CCCC[N+]1(C)CCCC1 (tested in a mixture with another compound),Potency,[5],inactive
same,Potency,[6],inactive
same,Potency,[2],inactive
same,Potency,[4],inactive
O=[N+]([O-])[O-].[Tl+],Potency,[5],inactive
same,Potency,[6],0.346 µM (active)
same,Potency,[2],inactive
same,Potency,[8],inactive
same,Potency,[9],inactive
same,Potency,[4],inactive
ClC1=C(Cl)[C@]2(Cl)[C@H]3[C@H]([C@@H]4C=C[C@H]3C4)[C@@]1(Cl)C2(Cl)Cl,Potency,[5],inactive
same,Potency,[6],61.1 µM (active)
same,Potency,[2],inactive
same,Potency,[3],inactive
same,Potency,[9],inactive
same,Potency,[4],inactive
Oc1cc(Cl)cc(Cl)c1,Potency,[5],inactive
same,Potency,[6],inactive
same,Potency,[2],inactive
same,Potency,[3],inactive
same,Potency,[4],inactive
O=C(NC(=O)c1c(F)cccc1F)Nc1ccc(Oc2ccc(C(F)(F)F)cc2Cl)cc1F,Potency,[5],68.6 µM (active)
same,Potency,[6],inactive
same,Potency,[2],inactive
same,Potency,[8],inactive
C[C@@H]1CC2=CC(=O)CC[C@@H]2[C@H]2CC[C@@]3(C)[C@@H](CC[C@]3(C)O)[C@@H]21,Potency,[5],inactive
same,Potency,[6],inactive
same,Potency,[2],inactive
same,Potency,[8],inactive
same,Potency,[4],inactive
CCCCON=O,Potency,[5],inactive
same,Potency,[6],inactive
same,Potency,[2],inactive
same,Potency,[9],inactive
same,Potency,[4],inactive
c1cc[n+]2c(c1)-c1cccc[n+]1CC2,Potency,[5],inactive
same,Potency,[6],inactive
same,Potency,[2],inactive
same,Potency,[3],inactive
same,Potency,[9],inactive
same,Potency,[4],29.8 µM (active)
O.O.O.O=C([O-])[C@H]([O-])[C@@H]([O-])C(=O)[O-].O=C([O-])[C@H]([O-])[C@@H]([O-])C(=O)[O-].[K+].[K+].[Sb+3].[Sb+3],Potency,[5],17.3 µM (active)
same,Potency,[6],inactive
same,Potency,[2],inactive
same,Potency,[3],inactive
same,Potency,[4],54.8 µM (active)
CNC(=O)O/N=C(\C)C(C)S(C)(=O)=O (stereo unspecified),Potency,[5],inactive
same,Potency,[6],inactive
same,Potency,[2],inactive
same,Potency,[8],inactive
same,Potency,[9],inactive
same,Potency,[4],inactive
[Cl-].[Cl-].[Sn+2],Potency,[5],inactive
same,Potency,[6],inactive
same,Potency,[2],inactive
same,Potency,[4],inactive
O=[N+]([O-])c1cc(C(F)(F)F)c(Cl)c([N+](=O)[O-])c1Nc1ncc(C(F)(F)F)cc1Cl,Potency,[5],6.11 µM (active)
same,Potency,[6],6.86 µM (active)
same,Potency,[2],8.63 µM (active)
same,Potency,[3],inactive
same,Potency,[9],61.1 µM (active)
same,Potency,[4],30.6 µM (active)
C1=CCC=C1,Potency,[5],inactive
same,Potency,[6],inactive
same,Potency,[2],inactive
same,Potency,[4],inactive
O=P(Cl)(Cl)Cl,Potency,[5],inactive
same,Potency,[6],inactive
same,Potency,[2],inactive
same,Potency,[3],inactive
same,Potency,[9],inactive
same,Potency,[4],inactive
CCCCn1cc[n+](C)c1 (tested in a mixture with another compound),Potency,[5],inactive
same,Potency,[6],inactive
same,Potency,[2],inactive
same,Potency,[4],inactive
c1csc(-c2ccc(-c3cccs3)s2)c1,Potency,[5],inactive
same,Potency,[6],inactive
same,Potency,[2],inactive
same,Potency,[8],inactive
same,Potency,[9],inactive
same,Potency,[4],inactive
[C-]1=CC=CC1.[Cl][Zr+2][Cl].c1cc[cH-]c1,Potency,[5],inactive
same,Potency,[6],inactive
same,Potency,[2],inactive
same,Potency,[4],inactive
CN1C(=O)[C@@H](NC(=O)c2cc3ccccc3[nH]2)N=C(c2ccccc2)c2ccccc21,Potency,[5],inactive
same,Potency,[6],inactive
same,Potency,[2],inactive
same,Potency,[8],inactive
same,Potency,[9],inactive
same,Potency,[4],inactive
Clc1cc(Cl)c(-c2cc(Cl)c(Cl)cc2Cl)cc1Cl,Potency,[5],inactive
same,Potency,[6],inactive
same,Potency,[2],inactive
same,Potency,[8],inactive
same,Potency,[4],inactive
CC(=O)[O-].CC(=O)[O-].O.O.O.[Pb+2],Potency,[5],inactive
same,Potency,[6],inactive
same,Potency,[2],inactive
same,Potency,[4],inactive
CNN,Potency,[5],inactive
same,Potency,[6],inactive
same,Potency,[2],inactive
same,Potency,[4],inactive
CO/N=C(/C1=NOCCO1)c1ccccc1Oc1ncnc(Oc2ccccc2Cl)c1F,Potency,[5],15.3 µM (active)
same,Potency,[6],21.7 µM (active)
same,Potency,[2],inactive
same,Potency,[3],inactive
same,Potency,[4],27.3 µM (active)
Clc1c(Cl)c(Cl)c(Cl)c(Cl)c1Cl,"activity change, negative = cytotoxicity",[5],1.03% [at 8.39 µM]
same,"activity change, negative = cytotoxicity",[6],0.531% [at 8.39 µM]
same,"activity change, negative = cytotoxicity",[2],8.34% [at 8.39 µM]
same,cAMP activity change,[8],"-1.12% [at 8.39 µM, stronger effect = higher value]"
same,"activity change, negative = inhibition",[9],2.16% [at 8.39 µM]
same,"activity change, negative = cytotoxicity",[4],1.86% [at 8.39 µM]
CCN(CC)C(=S)S,Potency,[5],inactive
same,Potency,[6],6.08 µM (active) and 9.69 µM (active)
same,Potency,[2],12.1 µM (active)
same,Potency,[3],inactive
same,Potency,[9],inactive
same,Potency,[4],inactive
CC(=O)[O-].CC(=O)[O-].O.O.[Zn+2],Potency,[5],inactive
same,Potency,[6],inactive
same,Potency,[2],inactive
same,Potency,[4],inactive
CC(=O)O.CC(=O)O.CC(=O)O.CC(=O)O.CC(=O)O.CC(=O)O.CC(=O)O.O.O.[Cr].[Cr].[Cr],Potency,[5],inactive
same,Potency,[6],inactive
same,Potency,[2],inactive
same,Potency,[4],inactive
CN(C)CCc1c[nH]c2ccccc12,Potency,[5],inactive
same,Potency,[6],inactive
same,Potency,[2],inactive
same,Potency,[9],inactive
same,Potency,[4],inactive
Nc1nc(N)c(N)c(N)n1,Potency,[5],inactive
same,Potency,[6],inactive
same,Potency,[2],inactive
same,Potency,[4],inactive
O.O.O.O.O.O.O=S(=O)([O-])[O-].[Ni+2],Potency,[5],inactive
same,Potency,[6],inactive
same,Potency,[2],inactive
same,Potency,[4],inactive
CCCCC(CC)COC(=O)OOC(C)(C)C (stereo unspecified),Potency,[5],inactive
same,Potency,[6],inactive
same,Potency,[2],inactive
same,Potency,[4],inactive
C[C@]12Cc3cn[nH]c3C[C@@H]1CC[C@@H]1[C@@H]2CC[C@@]2(C)[C@H]1CC[C@]2(C)O,Potency,[5],inactive
same,Potency,[6],8.41 µM (active)
same,Potency,[2],6.68 µM (active)
same,Potency,[8],inactive
same,Potency,[9],inactive
same,Potency,[4],inactive
CC(=O)[O-].CC(=O)[O-].[Co+2],Potency,[5],inactive
same,Potency,[6],inactive
same,Potency,[2],inactive
same,Potency,[4],inactive
CC(=O)[O-].CC(=O)[O-].CC(=O)[O-].[Sb+3],"activity change, negative = cytotoxicity",[5],3.2% [at 3.27 µM]
same,"activity change, negative = cytotoxicity",[6],2.42% [at 3.32 µM]
same,"activity change, negative = cytotoxicity",[2],-1.85% [at 3.27 µM]
same,"activity change, negative = cytotoxicity",[4],-1.24% [at 3.27 µM]
CCCCN(CCCC)C(=S)S,Potency,[5],inactive
same,Potency,[6],inactive
same,Potency,[2],inactive
same,Potency,[3],inactive
same,Potency,[4],inactive
CCn1cc[n+](C)c1 (tested in a mixture with another compound),Potency,[5],inactive
same,Potency,[6],inactive
same,Potency,[2],inactive
same,Potency,[4],inactive
Clc1ccc(C(c2ccc(Cl)cc2)C(Cl)Cl)cc1,Potency,[5],inactive
same,Potency,[6],54.5 µM (active)
same,Potency,[3],inactive
same,Potency,[8],inactive
same,Potency,[9],62.1 µM (active) and 61.1 µM (active)
same,Potency,[4],inactive
